{
  "source": "PubChem BioAssay (NCATS)",
  "note": "Records with an inconclusive call do not appear. Entries that show only a call come without a potency. Activity calls are given as the source filed them. Calls follow the shape of the dose curve; as a rule, active = well fitted inhibition curve with a large enough effect; inconclusive = small, poorly fitted or top-dose-only effect, or effect the other way; inactive = flat fitted curve, though single readings scatter. Potency is read from the fitted curve at half-maximal effect.",
  "data": [
    {"target": "D(1A) dopamine receptor (Homo sapiens) (UniProt P21728)", "sequence (P21728 whole entry, looked up)": "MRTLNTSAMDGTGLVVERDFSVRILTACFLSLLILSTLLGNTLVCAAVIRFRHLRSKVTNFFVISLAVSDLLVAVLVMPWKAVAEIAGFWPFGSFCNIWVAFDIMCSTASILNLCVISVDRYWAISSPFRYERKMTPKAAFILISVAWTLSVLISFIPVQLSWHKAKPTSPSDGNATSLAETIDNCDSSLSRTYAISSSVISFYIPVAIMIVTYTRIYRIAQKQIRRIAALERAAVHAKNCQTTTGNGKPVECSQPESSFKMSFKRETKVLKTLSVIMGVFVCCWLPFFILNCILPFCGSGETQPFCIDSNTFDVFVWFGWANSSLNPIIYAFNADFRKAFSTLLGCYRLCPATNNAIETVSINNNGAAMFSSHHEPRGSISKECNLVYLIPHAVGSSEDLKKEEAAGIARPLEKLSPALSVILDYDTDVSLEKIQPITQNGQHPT", "assay": "HTS Assay for Allosteric Agonists of the Human D1 Dopamine Receptor: Primary Screen for Antagonists (AID 488983); also: nearly all actives have a fitted effect of over 65% in size", "settings": "D1 receptor cell assay, antagonist mode, qHTS titration; series mostly up to 41.8 µM", "text": "Dopamine receptors (DARs) are involved in the etiology and/or therapy of a number of neuropsychiatric and endocrine disorders. For instance, all receptor-based antiparkinsonian drugs work via stimulating the […] DAR subtype whereas all FDA-approved antipsychotic agents are antagonists of this receptor. […] There are three different types of allosteric modulators that we are seeking, two of which will stimulate or augment receptor signaling, allosteric agonists and potentiators, while the third, allosteric antagonists, will attenuate receptor signaling. The present primary screening assay measures compound agonism by tracking calcium flux in a […], inducible Hek293 Trex D1 cell line.\nFreshly passaged cells are plated in 1536 well black, clear bottom plates at a density of 4000 cells/well in 3 ul of complete media containing 1x tetracycline inducer. After an overnight incubation at 30 C in 5% CO2, cells are loaded with 2 ul of the no wash Calcium Assay Kit (ABD Bioquest) and incubated at room temperature for 30 to 90 minutes. A 10 cycle (1 second/cycle) baseline measurement is taken and then the FDSS online 1536 pintool delivers 23 nl of compound library (as well as dopamine controls) to the plate. The plate is measured for kinetically at 1 cycle/sec for 180 seconds and is considered to be the agonist portion of the assay (eg, compounds which activate a positive calcium response during this portion are flagged as potential agonists). Following the 180 second read, 1 ul of an EC80 of dopamine is delivered by an onboard pipette head. Measurements are taken kinetically for an additional 180 seconds.", "values": [
      {"smiles": "CC(=O)c1ccc(S(=O)(=O)NC(=O)NC2CCCCC2)cc1", "Potency": "inactive"},
      {"smiles": "COc1ccc(Cc2nccc3cc(OC)c(OC)cc23)cc1OC", "Potency": "inactive"},
      {"smiles": "CC/C(=C(\\c1ccccc1)c1ccc(OCCN(C)C)cc1)c1ccccc1", "Potency": "inactive"},
      {"smiles": "CCN(CC)C(=O)c1ccc(O)c(OC)c1", "Potency": "inactive"},
      {"smiles": "CCN(CC)CCNC(=O)c1ccc(N)cc1", "Potency": "inactive"},
      {"smiles": "CCCCC1C(=O)N(c2ccccc2)N(c2ccccc2)C1=O", "Potency": "inactive"},
      {"smiles": "CCN1CCC[C@H]1CNC(=O)c1cc(S(N)(=O)=O)ccc1OC", "Potency": "inactive"},
      {"smiles": "O=C1NC(=O)C(c2ccccc2)(c2ccccc2)N1", "Potency": "inactive"},
      {"smiles": "CCN(CC)CCOC(=O)c1ccc(N)cc1", "Potency": "inactive"},
      {"smiles": "O=c1cc(-c2ccc(O)cc2)oc2cc(O)cc(O)c12", "Potency": "inactive"},
      {"smiles": "CC(C)OC(=O)C(C)(C)Oc1ccc(C(=O)c2ccc(Cl)cc2)cc1", "Potency": "inactive"},
      {"smiles": "COC(=O)[C@@H]1[C@H]2C[C@H]3c4[nH]c5ccccc5c4CCN3C[C@@H]2CC[C@@H]1O", "Potency": "17.8 µM (active)"},
      {"smiles": "Clc1ccc(Cn2c(CN3CCCC3)nc3ccccc32)cc1", "Potency": "inactive"},
      {"smiles": "COc1ccccc1N1CCN(CCCNc2cc(=O)n(C)c(=O)n2C)CC1", "Potency": "inactive"},
      {"smiles": "CCn1cc(C(=O)O)c(=O)c2ccc(C)nc21", "Potency": "inactive"},
      {"smiles": "CC(=O)N[C@@H](CS)C(=O)O", "Potency": "inactive"},
      {"smiles": "O=C(NCCN1CCOCC1)c1ccc(Cl)cc1", "Potency": "inactive"},
      {"smiles": "C[N+](C)(C)CCCCCC[N+](C)(C)C", "Potency": "inactive"},
      {"smiles": "CCCCCN(C)CCC(O)(P(=O)(O)O)P(=O)(O)O", "Potency": "inactive"},
      {"smiles": "CC(=O)O[C@]1(C(C)=O)CC[C@H]2[C@@H]3C=C(Cl)C4=CC(=O)[C@@H]5C[C@@H]5[C@]4(C)[C@H]3CC[C@@]21C", "Potency": "inactive"},
      {"smiles": "COc1cccc(-c2cc(=O)c3ccccc3o2)c1N", "Potency": "inactive"},
      {"smiles": "CCCNC(=O)NS(=O)(=O)c1ccc(Cl)cc1", "Potency": "inactive"},
      {"smiles": "NCCS", "Potency": "inactive"},
      {"smiles": "O=c1c(-c2ccc(O)cc2)coc2cc(O)ccc12", "Potency": "inactive"},
      {"smiles": "CC(=O)CCCCn1c(=O)c2c(ncn2C)n(C)c1=O", "Potency": "inactive"},
      {"smiles": "CC1(C)CCC2=C(O1)c1ccccc1C(=O)C2=O", "Potency": "inactive"},
      {"smiles": "O=C1NCC2(CCN(CCc3ccccc3)CC2)O1", "Potency": "inactive"},
      {"smiles": "Clc1ccc(C(c2ccc(Cl)cc2)n2cc[n+](CC(OCc3ccc(Cl)cc3Cl)c3ccc(Cl)cc3Cl)c2)cc1", "note": "(centres undefined)", "Potency": "inactive"},
      {"smiles": "NC(N)=Nc1nc(CSCC/C(N)=N/S(N)(=O)=O)cs1", "Potency": "inactive"},
      {"smiles": "CN(C)CCC(c1ccccc1)c1ccccn1", "note": "(centres undefined)", "Potency": "inactive"},
      {"smiles": "O=C(O)CCc1nc(-c2ccccc2)c(-c2ccccc2)o1", "Potency": "inactive"},
      {"smiles": "CC(C)NCC(O)COc1cccc2[nH]ccc12", "note": "(centres undefined)", "Potency": "inactive"},
      {"smiles": "C[N+](C)(C)CC(=O)O", "Potency": "inactive"},
      {"smiles": "Cc1cccc(C)c1OCC(C)N", "note": "(centres undefined)", "Potency": "inactive"}
    ]}
  ]
}
